Source: PubChem BioAssay (NCI)
Compounds without any hit were thinned out: in the full panel of roughly 79,000, 15% have a hit. Calls of active or inactive are those of the source. No stated cut-off is given here; in the data, active means growth inhibition above about 70%; inactive means the rest.

Legend:
[1] = NCI Yeast Anticancer Drug Screen. Data for the rad52 strain (AID 147);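 further: 0% = growth of vehicle-treated control cultures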; settings: S. cerevisiae rad52 mutant growth inhibition, active compounds read high
How it was run: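 Screen used a yeast mutant impaired in DNA repair. After compound exposure, growth was measured. Values reflect inhibition compared with vehicle-treated cells.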

[2] = NCI Yeast Anticancer Drug Screen. Data for the wt1 strain (AID 149);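 further: 0% = growth of vehicle-treated wt1 cultures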; settings: S. cerevisiae wt1 strain (SPY 50644) growth inhibition, active compounds read high
How it was run: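 Yeast wt1 strain exposed to compounds; growth inhibition measured relative to vehicle-treated controls.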

[3] = NCI Yeast Anticancer Drug Screen. Data for the rad50EPP+ strain (AID 151);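 further: 0% = growth of vehicle-treated control cultures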; settings: S. cerevisiae rad50 mutant strain, active compounds read high
How it was run: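 Exposing the rad50EPP+ strain to each compound, growth was compared with vehicle-only cultures to give inhibition.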

[4] = NCI Yeast Anticancer Drug Screen. Data for the mgt1 strain (AID 153); settings: S. cerevisiae mgt1 mutant growth inhibition, active compounds read high
How it was run: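 Genetically defined yeast (mgt1) treated with compound; inhibition of growth expressed against vehicle-treated controls.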

[5] = NCI Yeast Anticancer Drug Screen. Data for the rad50 strain (AID 155);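 further: 0% = growth of vehicle-only cultures of the same strain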; settings: S. cerevisiae rad50 strain growth inhibition, active compounds read high
How it was run: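 Yeast carrying a defined DNA repair defect were exposed to test compounds, and growth was compared with vehicle-treated controls to give percent inhibition.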

[6] = NCI Yeast Anticancer Drug Screen. Data for the mec2-1 strain (AID 157); settings: S. cerevisiae mec2-1 strain, active compounds read high
How it was run: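 Readout is yeast growth inhibition, normalised to vehicle-treated controls, in the mec2-1 strain exposed to compound.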

[7] = NCI Yeast Anticancer Drug Screen. Data for the sgs1 mgt1 strain (AID 161);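 further: 0% = growth of cultures given vehicle only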; settings: S. cerevisiae sgs1 mgt1 strain, active compounds read high
How it was run: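 Yeast cells carrying a defined DNA-repair defect were exposed to test compounds. Growth inhibition was measured relative to vehicle-treated controls.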

[8] = NCI Yeast Anticancer Drug Screen. Data for the CLN2oe strain (AID 163);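 further: 0% = growth of vehicle-only control cultures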; settings: S. cerevisiae CLN2oe strain, active compounds read high
How it was run: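 Values reflect how much compound exposure reduced yeast growth, referenced to vehicle-exposed cells. Assay organism is a strain with a defined genetic change affecting cell-cycle control.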

[9] = NCI Yeast Anticancer Drug Screen. Data for the cln2 rad14 strain (AID 165);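 further: 0% = growth equal to vehicle treated cultures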; settings: S. cerevisiae cln2 rad14 strain, active compounds read high
How it was run: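 Relative to vehicle controls, growth inhibition of compound-treated cln2 rad14 yeast was recorded.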

[10] = NCI Yeast Anticancer Drug Screen. Data for the bub3 strain (AID 167); settings: S. cerevisiae bub3 mutant strain, active compounds read high
How it was run: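 Compounds were applied to a genetically altered yeast strain carrying a cell-cycle control defect. Growth inhibition was scored against vehicle-treated controls.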

[11] = NCI Yeast Anticancer Drug Screen. Data for the wt2 strain (AID 169);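 further: 0% = growth of vehicle-treated yeast cultures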; settings: S. cerevisiae wt2 strain growth inhibition, active compounds read high
How it was run: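 Values express reduction in yeast growth under compound treatment, referenced to vehicle-treated cells.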

[12] = NCI Yeast Anticancer Drug Screen. Data for the mlh1 strain (AID 171);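 further: 0% = growth of vehicle-treated control cultures of the same strain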; settings: S. cerevisiae mlh1 strain growth inhibition, active compounds read high
How it was run: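 Steps: expose the defined-mutant yeast strain to compound; expose a parallel culture to vehicle; measure growth; express compound effect as inhibition relative to the vehicle culture.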

[13] = NCI Yeast Anticancer Drug Screen. Data for the sgs1 strain (AID 173);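 further: 0% = growth of vehicle-only control cultures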; settings: S. cerevisiae sgs1 mutant, active compounds read high
How it was run: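 Treat defined-mutant yeast with compound; measure growth; calculate inhibition relative to vehicle-treated cells.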

[14] = NCI Yeast Anticancer Drug Screen. Data for the mlh1 rad18 strain (AID 175); settings: S. cerevisiae mlh1 rad18 strain growth inhibition, active compounds read high
How it was run: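 Test agents were incubated with a yeast strain of defined genotype (DNA damage repair defect). Inhibition of growth was derived by comparison with vehicle-exposed cultures.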

[15] = NCI Yeast Anticancer Drug Screen. Data for the rad18 strain (AID 177); settings: S. cerevisiae rad18 mutant growth inhibition, active compounds read high
How it was run: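 A genetically defined yeast mutant impaired in DNA damage repair was treated with test compounds, then its growth was measured against cultures receiving vehicle alone.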

[16] = at 5.0 µM (retest, dose inferred, filed as 0.5)
[17] = at 50.0 µM (retest, dose inferred, filed as 5.0)

Measured: growth inhibition

Cc1ccc2nc3sc(=O)sc3nc2c1
inactive: [1]; at 1.2 µM 48% | [1]; at 3.7 µM 66% | [2]; at 1.2 µM -2% | [2]; at 3.7 µM 22% | [3]; at 1.2 µM 26% | [3]; at 3.7 µM 49% | [4]; at 1.2 µM 22% | [4]; at 3.7 µM 40% | [5]; at 1.2 µM 13% | [5]; at 3.7 µM 27% | [5]; [16] 27% | [6]; at 1.2 µM 16% | [6]; at 3.7 µM 37% | [6]; [16] -7% | [7]; [16] 13% | [8]; at 1.2 µM -15% | [8]; at 3.7 µM 7% | [8]; at 11.0 µM 37% | [9]; [16] 30% | [10]; at 1.2 µM -2% | [10]; at 3.7 µM 14% | [10]; [16] 59% | [10]; at 11.0 µM 52% | [11]; at 1.2 µM 11% | [11]; at 3.7 µM 34% | [12]; at 1.2 µM 27% | [12]; at 3.7 µM 50% | [13]; at 1.2 µM 42% | [13]; at 3.7 µM 68% | [14]; [16] 38% | [15]; at 1.2 µM 29% | [15]; at 3.7 µM 56%
active: [1]; at 11.0 µM 99% | [1]; at 33.0 µM 98% | [1]; at 100.0 µM 96% | [2]; at 11.0 µM 88% | [2]; at 33.0 µM 98% | [2]; at 100.0 µM 97% | [3]; at 11.0 µM 79% | [3]; at 33.0 µM 96% | [3]; at 100.0 µM 95% | [4]; at 11.0 µM 96% | [4]; at 33.0 µM 98% | [4]; at 100.0 µM 98% | [5]; at 11.0 µM 96% | [5]; at 33.0 µM 97% | [5]; [17] 92% | [5]; at 50.0 µM 97% | [5]; at 100.0 µM 96% | [6]; at 11.0 µM 98% | [6]; at 33.0 µM 98% | [6]; [17] 97% | [6]; at 50.0 µM 93.8% | [6]; at 100.0 µM 97% | [7]; [17] 94% | [7]; at 50.0 µM 98.1% | [8]; at 33.0 µM 94% | [8]; at 100.0 µM 97% | [9]; [17] 89% | [9]; at 50.0 µM 92% | [10]; at 33.0 µM 97% | [10]; [17] 91% | [10]; at 50.0 µM 97% | [10]; at 100.0 µM 95% | [11]; at 11.0 µM 95% | [11]; at 33.0 µM 98% | [11]; at 100.0 µM 97% | [12]; at 11.0 µM 98% | [12]; at 33.0 µM 98% | [12]; at 100.0 µM 95% | [13]; at 11.0 µM 97% | [13]; at 33.0 µM 97% | [13]; at 100.0 µM 96% | [14]; [17] 91% | [14]; at 50.0 µM 96.2% | [15]; at 11.0 µM 99% | [15]; at 33.0 µM 98% | [15]; at 100.0 µM 97%
